Drawing on PubChem BioAssay (NCI), this text covers growth for 15 molecules.

The structures appear in SMILES notation. Compounds without any hit were thinned out: in the full panel of roughly 83,000, 20% have a hit.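 For each line, cells grew in 96-well plates with the test compound present at a single concentration for 48 hours.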 A number with no mark means an inactive call. The source made the active and inactive calls. Rule for the calls: active = growth percent below 10; inactive = the rest.

Test systems include EKVX NSCLC; SN12C renal; UO-31 renal; TK-10 renal; ACHN renal; CAKI-1 renal; A498 renal; MOLT-4 leukemia; SR leukemia; CCRF-CEM leukemia.
Holding throughout (test): NCI-60 one-dose screen, 48 h (100 = growth as untreated, 0 = no growth, -100 = all killed)
Holding throughout (conditions): 10 µM

Consider `O=C1OCC2=C1C(c1cccc(Cl)c1)c1cc3c(cc1N2CCO)OCCO3` (centres undefined), for which the growth with EKVX NSCLC is 49.4%; in the test on SN12C renal, 30%; with UO-31 renal, 22.1%; with TK-10 renal, 68.4%; with ACHN renal, 30.5%; in the test with CAKI-1 renal, 19.9%. For the same molecule, the growth in the test with A498 renal was -18.1% (active); in the test on MOLT-4 leukemia it was 21.1%; in the test on SR leukemia it was 32.4%.
For `CCCCCCCCCCCCCCCCCC(=O)OCCCCCCC`, the growth in the test with EKVX NSCLC is 90.8%; with SN12C renal, 105%; in the test on UO-31 renal, 87.6%; in the test with TK-10 renal, 113%; with ACHN renal, 107%; in the test with CAKI-1 renal, 88%. Moreover, in the test on CCRF-CEM leukemia, the growth is 85%.
Regarding `CCC1(C(C)C)NC(=O)NC1=O` (centres undefined), the growth is 99.4% with EKVX NSCLC; 88.1% in the test on SN12C renal; 82.1% in the test with UO-31 renal; 113% in the test on TK-10 renal; 99.9% in the test with ACHN renal; 104% with CAKI-1 renal. Also, the growth in the test on CCRF-CEM leukemia is 92.4%; in the test with MOLT-4 leukemia it was 101%.
For the molecule `O=C(O)c1ccc(Cl)cc1Nc1ccc(F)cc1`, the growth is 67.3% in the test on EKVX NSCLC; 69.4% with SN12C renal; 62.5% in the test with UO-31 renal; 84.9% in the test on TK-10 renal; 82.4% with ACHN renal; 29.1% in the test with CAKI-1 renal. Moreover, the growth is 83.7% in the test with A498 renal, 56.8% with MOLT-4 leukemia and 57.2% in the test on SR leukemia.
On to `COc1ccc(C2CC(c3ccc(N(C)C)cc3)=NN2c2ccc(S(N)(=O)=O)cc2)cc1` (centres undefined), for which the growth was 28.4% in the test on EKVX NSCLC; 49.4% with SN12C renal; 32% with UO-31 renal; 44.9% in the test on TK-10 renal; 35.2% with ACHN renal; 48.2% in the test with CAKI-1 renal. For the same molecule, in the test on CCRF-CEM leukemia, the growth was 49.4%.
On to `COc1cc2nc(Nc3cccc(C(=O)O)c3)nc(N)c2cc1OC`, for which the growth with EKVX NSCLC is 95.2%; with SN12C renal it was 95.4%; in the test with UO-31 renal, 78.3%; with TK-10 renal, 108%; in the test with ACHN renal, 93.9%; in the test on CAKI-1 renal, 93.7%. The growth with A498 renal is 117%; in the test with MOLT-4 leukemia, 12.8%; in the test on SR leukemia, 105%.
As for `CCn1cc(C(=O)O)c(=O)c2cnc(N3CCCC3)nc21`, the growth is 93.7% in the test on EKVX NSCLC; 110% in the test with SN12C renal; 74.8% in the test on UO-31 renal; 116% in the test on TK-10 renal; 100% in the test with ACHN renal; 85.8% in the test with CAKI-1 renal. In addition, the growth is 87.6% in the test with A498 renal, 108% in the test with MOLT-4 leukemia and 110% in the test with SR leukemia.
As to `CN1CCC2(CC1)NC(=O)c1c(c3ccc(Cl)c(Cl)c3n1C)C2C#N` (centres undefined), the growth in the test with EKVX NSCLC was 89%; in the test on SN12C renal, 64.3%; in the test on UO-31 renal, 61.7%; in the test with TK-10 renal, 98.7%; in the test with ACHN renal it was 73.9%; in the test on CAKI-1 renal, -26.4% (active). The growth is 59.8% in the test with A498 renal, 64.1% with MOLT-4 leukemia and 39.4% in the test on SR leukemia.
In the case of `O=C(O)CN1C(=O)c2cccc3cccc(c23)C1=O`, the growth was 82.6% in the test on EKVX NSCLC; 95.4% in the test on SN12C renal; 97.1% with UO-31 renal; 114% in the test on TK-10 renal; 101% with ACHN renal; 89% with CAKI-1 renal. For the same molecule, the growth was 85.9% with A498 renal, 115% in the test with MOLT-4 leukemia and 112% in the test on SR leukemia.
Turning to `Cc1cc(O)c(C(C)(C)C)cc1Sc1cc(C(C)(C)C)c(O)cc1C`, the growth in the test with EKVX NSCLC was 40.7%; in the test with SN12C renal, 58.2%; with UO-31 renal, 37.5%; with TK-10 renal, 81%; in the test on ACHN renal, 60.7%; in the test on CAKI-1 renal it was 32.3%. The growth is 18.2% with CCRF-CEM leukemia and 1.49% (active) in the test with MOLT-4 leukemia.
In the case of `COc1cc(C(=C2O[C@@H]([C@H]3COC(C)(C)O3)[C@H]3OC(C)(C)O[C@@H]23)c2cc(OC)c(OC)c(OC)c2)cc(OC)c1OC`, the growth was 98.5% in the test on EKVX NSCLC; 92.9% in the test with SN12C renal; 95.8% in the test on UO-31 renal; 111% in the test on TK-10 renal; 99.8% in the test on ACHN renal; 107% with CAKI-1 renal. The growth in the test with CCRF-CEM leukemia is 103%; with MOLT-4 leukemia it was 99.8%.
On to `COc1cc([C@@H]2c3cc4c(cc3C(Br)[C@H]3COC(=O)[C@H]23)OCO4)cc(OC)c1OC` (some centres undefined), for which the growth was 22% in the test with EKVX NSCLC; 31% in the test with SN12C renal; 8.5% (active) in the test on UO-31 renal; 54.2% with TK-10 renal; 22.5% in the test on ACHN renal; 12.3% with CAKI-1 renal. For the same molecule, the growth in the test on CCRF-CEM leukemia was -15.5% (active).
`O=C(NN1C(=O)CSC1c1ccc(Cl)cc1)c1cccnc1` (centres undefined): the growth with EKVX NSCLC is 95.2%; with SN12C renal, 131%; with UO-31 renal, 72.2%; in the test with TK-10 renal, 107%; in the test on ACHN renal, 113%; with CAKI-1 renal it was 98.2%. Besides, the growth in the test with CCRF-CEM leukemia is 99.5%.
Turning to `COc1cc(Cc2cc(-c3ccc(Cl)cc3)n[nH]c2=O)ccc1O`, the growth in the test on EKVX NSCLC is -26% (active); in the test on SN12C renal it was 98%; in the test on UO-31 renal it was 83.9%; with TK-10 renal, 157%; in the test with ACHN renal it was 109%; with CAKI-1 renal, 132%. In addition, the growth was 104% in the test with A498 renal, -59.9% (active) in the test with MOLT-4 leukemia and -35.7% (active) in the test on SR leukemia.
On to `CCN1CCC(CCOC)(CN2c3ccccc3Sc3ccc(Cl)cc32)C1` (centres undefined), for which the growth with EKVX NSCLC is 56.7%; in the test with SN12C renal it was 59.7%; in the test on UO-31 renal, 8.09% (active); with TK-10 renal, 64.1%; in the test with ACHN renal it was 47.2%; in the test on CAKI-1 renal, 46.6%. In addition, the growth in the test with A498 renal was 56.6%; with MOLT-4 leukemia it was 22.5%; in the test on SR leukemia it was 40.4%.
